Assay results: PubChem BioAssay AID1508600 (Functional Genomics Laboratory (NCATS/FGL), 2020)
In all, about 53,000 sequences went through this assay and about 3,700 (7%) were called active.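 The calls were made as follows: active = gene knockdowns whose robust z-score for IL-1 alpha signal is at least 2 or at most -2, so actives lie on both sides; inactive = the rest.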 Shown is part of a subset that was picked to be rich in actives.

Assay: Components of the Cytosolic LPS Sensing Pathway: Gene Identification via Genome-wide siRNA Screen;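 also: robust z of the log signal after scaling to non-targeting control siRNA wells of the plate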
Settings: RAW264.7 macrophages, IL-1a HTRF, actives lie on both sides, screened at 100 nM (by protocol), cells primed 5 h with Pam3CSK4 first
How it was run: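 Knockdown: 100 nM siRNA, 48h, RAW264.7. Stimulation: Pam3CSK4 5 h, then LipidA via TransIT-TKO 24 h. Output: supernatant IL-1a HTRF, negative-control-normalized, log robust z-score; viability by CellTiter-Glo.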

Sequence | z-score
GGAUUUUGAAUUAUGGGAUTT against Relch | -0.0955 (inactive)
GCUCCUUUAGUCCUCACCATT against Mrpl10 | -2.15 (active)
GGAUCACAGUCUCUUCGGUTT against Fgf20 | 0.473 (inactive)
GCCAUAAAACAGAAUCUCATT against Tmco5b | -0.309 (inactive)
GGAAAAGAAGACCUACACCTT against Ppp1r1c | -2.04 (active)
GGUUGGUCAGAUGAAGGGUTT against Adgrf3 | -0.638 (inactive)
GCCAUGAUGCAUUAUGUAUTT against Haglr | -0.331 (inactive)
GCAGUAACUGUGUCAAAAUTT against Zan | 0.879 (inactive)
GGAAUGGUUUUAUUUUUGGTT against Noa1 | -0.0245 (inactive)
GGACAUUCCUGAACAUAAUTT against Pcdha3 | -1.17 (inactive)
GCUGGAAGCAUUUGUUUUUTT against Uap1 | 2.19 (active)
GCCAGUAUUAGCCUAGAUCTT against Vstm5 | -1.65 (inactive)
GGGUGAAAAGCAUUUCUGUTT against Actrt3 | 0.583 (inactive)
GGUUUGGCAGAAGUGCAUGTT against Npff | -0.801 (inactive)
GGCAAUUUUCAGAGAAGUUTT against Fosb | -2.08 (active)
GGGUGAACUCGGACAUUGATT against Spata19 | -0.754 (inactive)
GGACAAGAUGAACUUUUCCTT against Pomp | -2.85 (active)
GGUUGAAUAUACUUAGCACTT against Gm5082 | 0.947 (inactive)
GCUCAUAUACACCAUUUCUTT against Tmem171 | -1.12 (inactive)
GCUCAUAAAACUCCAAAAGTT against Mob4 | -0.713 (inactive)
GGAACACACAAUUUUAUCATT against 4933436I01Rik | -2.98 (active)
GUAUGAACCUAACACAUUCTT against Vmn1r188 | 0.493 (inactive)

Sequence | z-score
CCUACUCGUAUAAUCUUCUTT against Ago3 | 0.496 (inactive)
GGUGAUUUGAACUGUGAAATT against Tmem126a | -0.963 (inactive)
GGUAUGUAGGAAUUACAGUTT against AI606181 | 2.49 (active)
GGAGAAGAAAAAGCGGUACTT against Plxnb2 | 2.71 (active)
GCACCAAAUUCACUAGAGUTT against Cd24a | 0.83 (inactive)
GCGAUAUCUCAACUUCCCGTT against Fchsd1 | 0.541 (inactive)
GCAGCUGCACUAAAGAACGTT against Dlg1 | 2.9 (active)
GCUUUAGAUACGUGAUUAGTT against Desi2 | -0.125 (inactive)
GGACUACCUAUGGUUAAAATT against Nup93 | -1.58 (inactive)
CCACAUAUAUCAACAAGCUTT against Olfr916 | -0.257 (inactive)
GGAUUCUGAAGUGUAAAGATT against Icos | -0.764 (inactive)
CCUUACCCUGUGUAUCUUUTT against Naa80 | -0.0307 (inactive)
GCCCUUCGUGAUGAAGAAUTT against B4galt3 | 0.829 (inactive)
GCUCGAGAGUACUGUAGGCTT against Kat8 | -2.41 (active)
CGGUACUAAACAUUACCUCTT against Olfr633 | 0.957 (inactive)
CCCUAUCCUGUUCAUCUCUTT against Gpr50 | 2.83 (active)
GCGAGUUGUUUCCAUAGUUTT against Gpr22 | -0.388 (inactive)
GGCAAUGUCUUUAAAAUACTT against Txndc8 | -0.724 (inactive)
GGAUAAAUGGUACAUUCAGTT against Coa7 | 0.958 (inactive)
GGACUUCACCAUCCACGAATT against Pgap2 | 0.622 (inactive)
GGUACAACAAAAAUGUGACTT against Vmn1r73 | -1.39 (inactive)
GCUGCACCAUCAAUUCCCATT against Vpreb3 | -1.63 (inactive)

Sequence | z-score
GGAGCUGACGUGCUACUUATT against Speg | 2.6 (active)
GGUCCUCAAGAUCUUUGUGTT against Extl1 | 0.0445 (inactive)
GGCUUUAAUGAAAUUAUGGTT against Asap2 | 1.4 (inactive)
GCGGAGUGUGAAACACUGATT against Ccdc32 | 0.842 (inactive)
GCAUAAGCCACACCCUCUGTT against Cops7a | 1.03 (inactive)
GGUGAUUCCAUUACCUAGUTT against Pde12 | 0.572 (inactive)
GGUCAUGGCUACUUCAUCCTT against Dok7 | 0.583 (inactive)
GCACAUACAGAGCUCGUCUTT against Zkscan6 | -0.471 (inactive)
GGUCCAAGAAGACAAUGCUTT against Cga | -0.102 (inactive)
GGAUAAAGCAUCAGACAAATT against Hmgn1 | -0.202 (inactive)
CCGUGUUAGAGUUUUCGACTT against Top3b | 1.2 (inactive)
GGAUACCCUGGAGUUUAUATT against Prss42 | 0.941 (inactive)
GGGUGAAGAUUCUCUACAATT against Dctn3 | -0.621 (inactive)
GGGUCAUCCAAAUGGUUUGTT against Grm6 | 0.323 (inactive)
GGGAAGAGUUGGAUCGAUCTT against Shkbp1 | -0.0675 (inactive)
CCUAAAAAGAGGAAAAGGGTT against Psg29 | -0.254 (inactive)
GGUACAUCUAUUUCUUGUUTT against Ncam2 | -1.2 (inactive)
GCCAAGUGAUUGAAAAAACTT against Lnpk | -0.423 (inactive)
GUUACUGCGUGGACUGUGUTT against C730034F03Rik | -0.0785 (inactive)
CGAGCAUGCUGAAAAGACCTT against Steap1 | -0.826 (inactive)
GGGAGGAAAUGAAUGAAUUTT against Gypc | 0.686 (inactive)
ACUGUAUGAAGAGGAAACATT against Krt87 | -2.14 (active)

Sequence | z-score
GGAAUUUUGCCAGCAAAUGTT against Edaradd | 0.624 (inactive)
GCUAAUACGAUUUACUUUGTT against Cntn6 | 0.586 (inactive)
GGGUUUUAUGACCUUCAAGTT against Zkscan14 | 0.655 (inactive)
GGCUUUGAAGAAGAGCUUUTT against Atp6v0a4 | -0.775 (inactive)
GGUGAUGGAGAAGAGAAGATT against Fam107b | 2.88 (active)
GCCAGUCAUGCCUAUUUUCTT against Zmym6 | -0.528 (inactive)
GGCUGAAAAUAUUUUCAGATT against Garnl3 | -0.1 (inactive)
GCGAAUCCACUUAAUUCGATT against Abhd4 | 1.35 (inactive)
CCACAAGAUUGUUUCAGAATT against Lingo4 | 0.216 (inactive)
GGAUUUGUAAGACUAAUCUTT against Xdh | 0.00453 (inactive)
CCAAAUAUCACACACCCGATT against Fam187a | 0.798 (inactive)
GCAAUGGACUGACAUGUCATT against Csdc2 | -0.339 (inactive)
GCCCACGAGCCUCAUGGACTT against Sts | -0.805 (inactive)
GCUAGGUCAGGGAGUUUUATT against Exosc2 | 3.33 (active)
GCCUCAAUUGUUUACUUAUTT against Edn2 | 0.404 (inactive)
CCAGUAGCACGUGUUAUUUTT against Rbmy | 0.0944 (inactive)
CCCAUUACGCAAAUUGUUCTT against Rin3 | -2.31 (active)
GCCUUACUUCGGAGUGCUATT against Olfr606 | -4.78 (active)
GGACCAGCACAUGUGGAUUTT against Olfr547 | 0.31 (inactive)
CCUAGUGAUUAAAGGGAUGTT against Prss43 | 1.19 (inactive)
GCCGGUUGGAACAAAAGGCTT against E130018O15Rik | 0.993 (inactive)
CCAACACUACCAGAGAACGTT against Pfkfb1 | -0.808 (inactive)

Sequence | z-score
CCAUCUUGACAUCUCGUGUTT against Olfr592 | -1.9 (inactive)
GAGAAUGAGUUCUGCCCAGTT against Lhb | 2.24 (active)
CCUUCUUGUGGGAGUGAAATT against Chodl | -0.0597 (inactive)
GGUGAGAUUACUGAAAGAATT against Plod2 | -0.0899 (inactive)
GCCCAAUAGAAGCUGGAUGTT against Tex29 | -1.99 (inactive)
GCAGUGUUGUCAAAACUUGTT against Mtfmt | 1.54 (inactive)
GGAAGAAACUGGAAAGAUUTT against Ankrd23 | -1.01 (inactive)
GGUCGGCCAAUUACAAUGUTT against Eml4 | 2.16 (active)
GCUACUCUCGCCUGUUACATT against Dcaf12 | 0.0053 (inactive)
GCUUAUGAUUCCAAGGCAGTT against Serpina6 | 0.9 (inactive)
GGCUGGAAUCACUGAUAUUTT against Hddc3 | 0.527 (inactive)
GCAGAGGCUCGUCCAUAUATT against Dnpep | -0.205 (inactive)
GGAUACCACUUUAGAACCATT against Fgfr2 | 0.484 (inactive)
CCAGCAAAAUCACUUAAUATT against Emb | -0.648 (inactive)
GGGUCUGCUACAUCUUCGGTT against Ino80e | 2.27 (active)
GGUGACAAUAAAUUUGGAUTT against Tmem143 | 1.09 (inactive)
GCUUAUGAGACUCAUUUAATT against Oser1 | 0.554 (inactive)
GCCAUUCUAGAACCUGUAGTT against Zwint | -1.65 (inactive)
CCAUGUCGUAUGUGAUUCUTT against Hils1 | -0.528 (inactive)
CCUCGUGUUACUUUUACCCTT against Olfr13 | -1.51 (inactive)
